Measured values taken from ChEMBL document CHEMBL1961873, “Compounds: GSK PKIS; Assays: Nanosyn kinase panel” (2012).

The compounds below were run against Insulin receptor-related protein (Homo sapiens) (UniProt P14616). Conditions: at 0.1 µM.
Insulin receptor-related protein (Homo sapiens), sequence (P14616 27-742 limits assumed): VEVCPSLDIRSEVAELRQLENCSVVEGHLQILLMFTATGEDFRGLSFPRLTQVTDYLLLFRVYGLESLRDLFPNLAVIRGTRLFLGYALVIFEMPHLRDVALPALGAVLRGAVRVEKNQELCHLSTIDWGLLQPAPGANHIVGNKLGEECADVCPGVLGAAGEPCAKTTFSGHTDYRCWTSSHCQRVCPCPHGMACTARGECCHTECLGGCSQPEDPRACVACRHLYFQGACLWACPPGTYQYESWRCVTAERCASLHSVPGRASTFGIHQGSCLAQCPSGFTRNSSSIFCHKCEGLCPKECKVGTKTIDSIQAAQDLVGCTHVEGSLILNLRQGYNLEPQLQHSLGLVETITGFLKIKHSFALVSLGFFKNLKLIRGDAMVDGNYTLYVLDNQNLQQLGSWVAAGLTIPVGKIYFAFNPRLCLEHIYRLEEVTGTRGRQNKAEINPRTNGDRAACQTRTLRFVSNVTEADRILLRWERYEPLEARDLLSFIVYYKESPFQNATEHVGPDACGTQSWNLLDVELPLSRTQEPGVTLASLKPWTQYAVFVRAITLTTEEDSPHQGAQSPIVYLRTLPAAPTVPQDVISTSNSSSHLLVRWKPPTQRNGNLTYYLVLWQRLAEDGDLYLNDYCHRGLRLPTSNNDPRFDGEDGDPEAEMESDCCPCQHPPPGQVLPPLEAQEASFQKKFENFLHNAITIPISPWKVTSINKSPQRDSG
Insulin receptor-related protein (Homo sapiens), sequence (P14616 747-1297 limits assumed): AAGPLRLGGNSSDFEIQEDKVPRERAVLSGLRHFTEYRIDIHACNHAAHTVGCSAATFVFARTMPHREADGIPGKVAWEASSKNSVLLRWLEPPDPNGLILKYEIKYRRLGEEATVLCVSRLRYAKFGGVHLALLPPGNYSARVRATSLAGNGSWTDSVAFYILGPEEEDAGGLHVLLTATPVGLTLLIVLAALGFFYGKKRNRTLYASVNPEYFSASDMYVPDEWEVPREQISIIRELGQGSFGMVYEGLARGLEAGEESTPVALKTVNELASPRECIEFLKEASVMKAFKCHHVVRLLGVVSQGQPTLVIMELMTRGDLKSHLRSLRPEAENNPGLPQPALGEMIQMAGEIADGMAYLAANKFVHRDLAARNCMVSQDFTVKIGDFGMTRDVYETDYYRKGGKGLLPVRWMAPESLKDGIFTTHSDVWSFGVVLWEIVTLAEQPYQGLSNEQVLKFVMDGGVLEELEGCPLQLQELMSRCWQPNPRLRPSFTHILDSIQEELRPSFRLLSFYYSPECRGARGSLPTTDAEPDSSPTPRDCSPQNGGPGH
Work on `COc1ccc(-c2nn3ncccc3c2-c2ccnc(Nc3cccc(C(F)(F)F)c3)n2)cc1` yielded an inhibition of 1.52%. `COc1cc(/C=N/Nc2ncnc3c2cnn3C(C)C)ccc1O` was tested, and the inhibition was -1.25%. With `Cc1ccc2c(-c3ccnc(Nc4cccc(C(F)(F)F)c4)n3)c(-c3ccccc3)nn2n1` the inhibition was 2.33%. `Cc1cc(-c2ccccn2)cc(C)c1/C=C/c1cncc(-c2nn[nH]n2)c1` was tested, and the inhibition was 0.66%. `c1ccc(Cc2nc3ccc(Nc4ncnc5ccccc45)cc3[nH]2)cc1` gave an inhibition of 2.51%. With `NS(=O)(=O)c1ccc(NC=C2C(=O)Nc3ccc4ncsc4c32)cc1` the inhibition was 3.96%. `Cc1ccc2c(c1)/C(=N/Nc1ccc(S(N)(=O)=O)cc1)C(=O)N2` showed an inhibition of -1.32%. Compound `Nc1nccc(C#Cc2cncnc2Nc2ccc(OCc3cccc(F)c3)c(Cl)c2)n1` has an inhibition of 8.14%. Work on `CCCN1CCCC(c2ccc(Nc3nc(Nc4cc(F)ccc4C(N)=O)c4cc[nH]c4n3)c(OC)c2)C1` (centres undefined) yielded an inhibition of 93.7%. Compound `O=C1Nc2ccc(-c3cccnc3)cc2C1=Cc1cc(Br)c(O)c(Br)c1` has an inhibition of 4.28%. In the case of `ON=C1CCc2cc(-c3nc(C4CCNCC4)[nH]c3-c3ccncc3)ccc21`, the inhibition is reported as -1.51%. In the case of `Oc1cccc(-c2nc(-c3ccccc3)[nH]c2-c2ccncc2)c1`, the inhibition is reported as 2.79%. For `Cc1ccc2c(-c3ccnc(Nc4ccc5c(c4)OCCO5)n3)c(-c3ccc(C(F)(F)F)cc3)nn2n1`, the inhibition was 1.35%. `O=S(=O)(CCOCc1ccc(-c2ccc3ncnc(Nc4ccc(OCc5cccc(F)c5)c(Cl)c4)c3c2)o1)c1ccccc1` gave an inhibition of -2.12%. With `COc1cc2ncnc(Nc3ccc4c(cnn4Cc4ccccc4)c3)c2cc1OC` the inhibition was 0.39%. In the case of `COC(=O)Nc1nc2cc(Oc3ccc(NC(=O)Nc4cccc(Br)c4)cc3)ccc2[nH]1`, the inhibition is reported as 1.82%.

What follows are compounds tested against Insulin receptor-related protein (Homo sapiens) (UniProt P14616). Conditions: at 1 µM.
Compound `N#Cc1cccc(Nc2nccc(-c3cnn4ncccc34)n2)c1` has an inhibition of 10.8%. In the case of `Cc1cc(O)cc(C)c1/C=C/c1cncc(C(=O)N(C)C)c1`, the inhibition is reported as 1%. `CN(C)CCCn1c(-c2nonc2N)nc2cnccc21` showed an inhibition of 4.16%. With `COc1cccc(-n2ncc3c(N/N=C/c4ccc(S(C)(=O)=O)cc4)ncnc32)c1` the inhibition was 0.63%. Compound `COc1cc(Nc2nccc(-c3cnn4ncccc34)n2)cc(OC)c1` has an inhibition of 22.1%. For `NC(=O)c1cccc(Nc2nccc(Nc3cccc(F)c3)n2)c1`, the inhibition was 1.15%. `NS(=O)(=O)c1ccc(Nc2cc(-c3cccc(O)c3)n[nH]2)cc1` was tested, and the inhibition was 2.76%. `CC(C)c1ccc(Nc2nccc(-c3cnn4ncccc34)n2)cc1` showed an inhibition of 8.71%. For `O=C1Nc2ccccc2/C1=C/Nc1ccc2[nH]c(=O)[nH]c2c1`, the inhibition was 6.41%. Work on `CN1CCN(C(=O)c2ccc(NC(=O)Nc3ccc(N(C)c4ccnc(Nc5ccc(CS(C)(=O)=O)cc5)n4)cc3)cc2)CC1` yielded an inhibition of 2.44%. `CCn1c(-c2nonc2N)nc2c(C#CC(C)(C)O)nc(OCCNC)cc21` gave an inhibition of 1.9%. With `COc1cccc(-n2ncc3c(N/N=C/c4ccc(C)cc4)ncnc32)c1` the inhibition was 15.3%. `NS(=O)(=O)c1cccc(Nc2cc(-c3ccc(F)cc3)n[nH]2)c1` was tested, and the inhibition was 2.3%. `Cc1cc(Cl)cc2c1NC(=O)C2=NNc1ccc(S(N)(=O)=O)cc1` gave an inhibition of 1.47%. With `CN(C)C(=O)O[C@@H]1CN[C@@H](C#Cc2cc3ncnc(Nc4ccc(OCc5cccc(F)c5)c(Cl)c4)c3s2)C1` the inhibition was 0.29%. `CN(C)c1cc2c(Nc3ccc4c(cnn4Cc4ccccc4)c3)ncnc2cn1` gave an inhibition of 0.35%. `CN(C)C(=O)O[C@H]1CN[C@H](C#Cc2cc3ncnc(Nc4ccc(OCc5cccc(F)c5)c(Cl)c4)c3s2)C1` gave an inhibition of 1.4%. In the case of `COc1ccc(-c2nn3ncccc3c2-c2ccnc(Nc3cccc(C(F)(F)F)c3)n2)cc1`, the inhibition is reported as 1.54%. In the case of `COc1cc(/C=N/Nc2ncnc3c2cnn3C(C)C)ccc1O`, the inhibition is reported as 2.79%. In the case of `Cc1ccc2c(-c3ccnc(Nc4cccc(C(F)(F)F)c4)n3)c(-c3ccccc3)nn2n1`, the inhibition is reported as 6.16%. For `Cc1cc(-c2ccccn2)cc(C)c1/C=C/c1cncc(-c2nn[nH]n2)c1`, the inhibition was 2.24%. Compound `c1ccc(Cc2nc3ccc(Nc4ncnc5ccccc45)cc3[nH]2)cc1` has an inhibition of 3.31%. `NS(=O)(=O)c1ccc(NC=C2C(=O)Nc3ccc4ncsc4c32)cc1` gave an inhibition of 6.03%. `Cc1ccc2c(c1)/C(=N/Nc1ccc(S(N)(=O)=O)cc1)C(=O)N2` gave an inhibition of -0.18%. Work on `Nc1nccc(C#Cc2cncnc2Nc2ccc(OCc3cccc(F)c3)c(Cl)c2)n1` yielded an inhibition of 1.12%. In the case of `CCCN1CCCC(c2ccc(Nc3nc(Nc4cc(F)ccc4C(N)=O)c4cc[nH]c4n3)c(OC)c2)C1` (centres undefined), the inhibition is reported as 97%. With `O=C1Nc2ccc(-c3cccnc3)cc2C1=Cc1cc(Br)c(O)c(Br)c1` the inhibition was 2.51%. Compound `ON=C1CCc2cc(-c3nc(C4CCNCC4)[nH]c3-c3ccncc3)ccc21` has an inhibition of -0.82%.
